About 83,000 compounds went through this panel and 20% of them were active in at least one assay; those are over-represented in the sample as a whole.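 Testing used 96-well plates and a 48-hour single-concentration exposure. Example: -40 means 40% of the starting cells died.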 Active and inactive are the calls of the source. Rule for the calls: active = growth percent below 10; inactive = the rest.
Experiments:
Assay in all cases: NCI-60 one-dose screen, 48 h (100 = growth as untreated, 0 = no growth, -100 = all killed)
Settings in all cases: 10 µM unless noted
NCI-H23 lung = system: NCI-H23 lung
NCI-H226 lung = system: NCI-H226 lung
NCI-H322M lung = system: NCI-H322M lung
HOP-62 NSCLC = system: HOP-62 NSCLC
NCI-H460 lung = system: NCI-H460 lung
HOP-92 NSCLC = system: HOP-92 NSCLC
NCI-H522 lung = system: NCI-H522 lung
A549/ATCC NSCLC = system: A549/ATCC NSCLC
786-0 renal = system: 786-0 renal
COLO 205 colon = system: COLO 205 colon

Measured: growth

Cc1ccc(C(=O)CSc2nc3ccc(C)cc3c(=O)n2-c2ccc(F)cc2)cc1
active: HOP-62 NSCLC 7.49% | HOP-92 NSCLC -0.0399% | 786-0 renal -3.55%
inactive: NCI-H23 lung 56.8% | NCI-H226 lung 15% | NCI-H322M lung 60% | NCI-H460 lung 32.7% | NCI-H522 lung 63.8% | A549/ATCC NSCLC 57.6% | COLO 205 colon 84%

O=c1onc(-c2cc3ccccc3nc2Cl)n1-c1cccc2ccccc12
inactive: NCI-H23 lung 56.5% | NCI-H226 lung 40.8% | NCI-H322M lung 76.4% | HOP-62 NSCLC 55.6% | NCI-H460 lung 51.7% | HOP-92 NSCLC 38.7% | NCI-H522 lung 27.8% | A549/ATCC NSCLC 55.5% | 786-0 renal 73.3% | COLO 205 colon 56.4%

O=C(N/N=C/c1ccc(-c2ccc(O)cc2)o1)c1[nH]c2ccc(Br)cc2c1-c1ccccc1
active: NCI-H23 lung 5.82% | HOP-62 NSCLC -11.3% | NCI-H460 lung -11.3% | HOP-92 NSCLC -40.7% | NCI-H522 lung -45.9% | 786-0 renal -16.7% | COLO 205 colon -54.5%
inactive: NCI-H226 lung 10.6% | NCI-H322M lung 17.4% | A549/ATCC NSCLC 11.2%

COc1cccc(/C=C/C(=O)c2ccc(OC)c(S(N)(=O)=O)c2)c1
active: NCI-H522 lung -65.1% | COLO 205 colon -18.4%
inactive: NCI-H23 lung 15.1% | NCI-H226 lung 53.9% | NCI-H322M lung 22.2% | HOP-62 NSCLC 21.4% | NCI-H460 lung 16.2% | HOP-92 NSCLC 55.9% | A549/ATCC NSCLC 10.3% | 786-0 renal 14.6%

CCOC(=O)C1=C(N)N(c2ccccc2)C2=C(C(=O)CC(C)(C)C2)C1c1ccc(Cl)cc1Cl (stereo not given)
active: HOP-92 NSCLC -0.322% | COLO 205 colon 9.03%
inactive: NCI-H23 lung 34.5% | NCI-H226 lung 24.4% | NCI-H322M lung 56.8% | HOP-62 NSCLC 50.5% | NCI-H460 lung 18.3% | NCI-H522 lung 35.3% | A549/ATCC NSCLC 26.9% | 786-0 renal 34.3%

Cn1cc(-c2nc(N)nnc2-c2c[nH]c3ccc(Br)cc23)c2cccnc21
inactive: NCI-H23 lung 65.5% | NCI-H226 lung 87.1% | NCI-H322M lung 63.3% | HOP-62 NSCLC 53.2% | NCI-H460 lung 32.8% | HOP-92 NSCLC 94.1% | NCI-H522 lung 31.8% | A549/ATCC NSCLC 56.7% | 786-0 renal 37.1% | COLO 205 colon 44.5%

O=C(N/N=C/c1ccc(-c2ccc(O)cc2)s1)c1[nH]c2ccc(Br)cc2c1-c1ccccc1
inactive: NCI-H226 lung 27.6% | NCI-H322M lung 29.8% | HOP-62 NSCLC 21.2% | NCI-H522 lung 18.6% | A549/ATCC NSCLC 23.8%
active: NCI-H23 lung 7.67% | NCI-H460 lung -18.3% | HOP-92 NSCLC -24.8% | 786-0 renal -28% | COLO 205 colon -32.9%

NC(=S)Nc1cccc(NC(N)=S)c1
inactive: NCI-H23 lung 98.5% | NCI-H226 lung 98.1% | NCI-H322M lung 88.3% | HOP-62 NSCLC 119% | NCI-H460 lung 110% | HOP-92 NSCLC 105% | NCI-H522 lung 97.2% | A549/ATCC NSCLC 93.9% | 786-0 renal 108% | COLO 205 colon 137%

O=C1c2c(c3c4cc(F)ccc4oc3c3[nH]c4ccc(Br)cc4c23)C(=O)N1O
inactive: NCI-H226 lung 61.8% | NCI-H322M lung 79.4% | HOP-62 NSCLC 19.4% | A549/ATCC NSCLC 69.2% | 786-0 renal 15.5% | COLO 205 colon 67.9%
active: NCI-H23 lung 7.64% | NCI-H460 lung 5.53% | HOP-92 NSCLC -39.4% | NCI-H522 lung -18%

CC12CC[C@@H]3[C@]4(C)COC(c5c(F)cccc5F)O[C@@H]4CC[C@@]3(C)[C@@H]1CC(C1=CCOC1=O)O2 (stereo not given in full)
inactive: NCI-H23 lung 62.1% | NCI-H226 lung 63.6% | NCI-H322M lung 79.9% | HOP-62 NSCLC 56.2% | NCI-H460 lung 96.3% | NCI-H522 lung 55.4% | A549/ATCC NSCLC 70.3% | 786-0 renal 46.8% | COLO 205 colon 91.7%
active: HOP-92 NSCLC -3.83%

O=C(N=Nc1c(O)[nH]c2ccc(Cl)cc12)c1ccc2nc(-c3ccccc3)[nH]c2c1
active: NCI-H522 lung 8.85%
inactive: NCI-H23 lung 29.9% | NCI-H226 lung 91.1% | NCI-H322M lung 15.8% | HOP-62 NSCLC 81.3% | NCI-H460 lung 26.3% | HOP-92 NSCLC 77% | A549/ATCC NSCLC 94.3% | 786-0 renal 47.4% | COLO 205 colon 62%

— PubChem BioAssay (NCI)
